# Results from PubChem BioAssay (EPA / NIEHS).
# Results filed as inconclusive are left out. Activity calls are given as the source filed them. How the source made its calls, unless noted: active means hit-call score of the fitted dose curve at least 0.9, where 1 is the maximum; inactive means score below 0.9.
# Key:
# [1] = ACEA_ER_80hr: ACEA Biosciences xCELLigence Real-Time Cell Analysis on Estrogen Receptor Agonism for Proliferation (AID 2282667; active means hit-call score of the fitted dose curve at least 0.9, where 1 is the maximum); conditions: T47D proliferation, impedance (xCELLigence), 80 h
# Summary of the method: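 T47D human breast cells were seeded on electrode plates, monitored overnight, then exposed continuously to compounds in eight-point 1:4 dilutions from 100 uM (max 0.5% DMSO). Impedance-based growth was read at 80 h, fitted upward relative to DMSO.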
# [2] = ATG_CRE_CIS: Attagene CIS-FACTORIAL HepG2 Assay for human cAMP Responsive Element (CRE) binding protein 3 (AID 2282926); conditions: HepG2 CRE cis-reporter, Attagene multiplexed mRNA; actives raise or lower the signal
# Summary of the method: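 Capillary electrophoresis of 6-FAM-labelled, HpaI-digested PCR products quantified reporter transcripts. These came from HepG2 transiently transfected with cis-element reporters and exposed to test chemicals for 24 hours, with DMSO defining baseline activity.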
# [3] = biological target: CCAAT/enhancer-binding protein beta (Homo sapiens) (UniProt P17676); assay: ATG_C_EBP_CIS: Attagene CIS-FACTORIAL HepG2 Assay for human CCAAT/Enhancer Binding Protein (C/EBP) beta (AID 2282927); conditions: HepG2 Attagene cis-factorial transcription factor reporter; actives raise or lower the signal
# Chain of CCAAT/enhancer-binding protein beta (Homo sapiens) (P17676 whole entry, looked up): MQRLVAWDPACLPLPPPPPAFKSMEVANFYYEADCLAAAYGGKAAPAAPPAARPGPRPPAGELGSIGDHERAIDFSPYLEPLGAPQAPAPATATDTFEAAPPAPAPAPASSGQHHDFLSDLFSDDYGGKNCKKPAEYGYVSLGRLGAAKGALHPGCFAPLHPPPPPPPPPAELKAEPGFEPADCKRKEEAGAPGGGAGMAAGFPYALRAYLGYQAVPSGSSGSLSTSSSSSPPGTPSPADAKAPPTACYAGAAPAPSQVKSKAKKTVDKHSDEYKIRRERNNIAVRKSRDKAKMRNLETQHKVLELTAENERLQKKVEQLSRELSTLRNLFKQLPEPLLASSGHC
# Summary of the method: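 RT-PCR/capillary electrophoresis fluorescence of reporter mRNA, 24 h post-dose, in HepG2 cells carrying transfected cis-promoter reporter units. Bidirectional curve fitting against DMSO baseline captures gain or loss of signal.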
# [4] = ATG_CMV_CIS: Attagene CIS-FACTORIAL HepG2 Assay for human CMV (Internal Marker) (AID 2282928); conditions: HepG2 CMV promoter reporter, transcription factor profiling; actives raise or lower the signal;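 further: endpoint acts as a background internal control marker rather than a target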
# Summary of the method: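 24 h chemical treatment, HepG2 with transient multi-reporter transfection; RNA → oligo(dT) RT → PCR → 6-FAM extension → HpaI digest → CE fluorescence. Bidirectional fit, DMSO negative control.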
# [5] = ATG_DR4_LXR_CIS: Attagene CIS-FACTORIAL HepG2 Assay for human Liver X Receptor (LXR), DR4 submotif (AID 2282929); conditions: HepG2 Attagene DR4 cis-reporter, mRNA transcription; actives raise or lower the signal
# Summary of the method: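 Total RNA from 24 h-treated, MRTU-transfected HepG2 cells underwent reverse transcription, PCR, fluorescent primer extension and restriction digestion before capillary electrophoresis. Both increases and decreases in reporter signal were fitted against DMSO.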
# [6] = ATG_AP_1_CIS: Attagene CIS-FACTORIAL HepG2 Assay for human Activator Protein 1 (AP-1) (AID 2282931); conditions: HepG2 Attagene cis-factorial AP-1 reporter mRNA; actives raise or lower the signal
# Summary of the method: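 HepG2, transient cis-reporter transfection; 24 h; readout RT-PCR/CE fluorescence; DMSO baseline, gain and loss fitted.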
# [7] = ATG_AP_2_CIS: Attagene CIS-FACTORIAL HepG2 Assay for human Activator Protein 2 (AP-2) (AID 2282932); conditions: HepG2 AP-2 cis-reporter, Attagene transcription factor profiling; actives raise or lower the signal
# Summary of the method: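 Assay in transfected HepG2 with promoter-regulated reporters, 24 h incubation after dosing. Signal is reporter mRNA fluorescence (RT-PCR, capillary electrophoresis), analysed for both increases and decreases relative to DMSO controls.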
# [8] = ATG_BRE_CIS: Attagene CIS-FACTORIAL HepG2 Assay for human Bone Morphogenetic Protein (BMP) Response Element (BRE) (AID 2282933); conditions: HepG2 BMP response element reporter, Attagene transcription factor profiling; actives raise or lower the signal
# Summary of the method: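 Endogenous transcription factor activity at a BMP response element was monitored in transfected HepG2 cells 24 h after dosing. Fluorescent RT-PCR products were resolved by capillary electrophoresis, and activity was fitted in both directions versus DMSO.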
# [9] = biological target: Retinoic acid receptor alpha (Homo sapiens) (UniProt P10276); assay: ATG_DR5_RAR_CIS: Attagene CIS-FACTORIAL HepG2 Assay for human Retinoic Acid Receptor Alpha (RARE), DR5 submotif (AID 2282934); conditions: HepG2 Attagene cis-factorial RARE DR5 reporter, mRNA; actives raise or lower the signal
# Chain of Retinoic acid receptor alpha (Homo sapiens) (P10276 whole entry, looked up): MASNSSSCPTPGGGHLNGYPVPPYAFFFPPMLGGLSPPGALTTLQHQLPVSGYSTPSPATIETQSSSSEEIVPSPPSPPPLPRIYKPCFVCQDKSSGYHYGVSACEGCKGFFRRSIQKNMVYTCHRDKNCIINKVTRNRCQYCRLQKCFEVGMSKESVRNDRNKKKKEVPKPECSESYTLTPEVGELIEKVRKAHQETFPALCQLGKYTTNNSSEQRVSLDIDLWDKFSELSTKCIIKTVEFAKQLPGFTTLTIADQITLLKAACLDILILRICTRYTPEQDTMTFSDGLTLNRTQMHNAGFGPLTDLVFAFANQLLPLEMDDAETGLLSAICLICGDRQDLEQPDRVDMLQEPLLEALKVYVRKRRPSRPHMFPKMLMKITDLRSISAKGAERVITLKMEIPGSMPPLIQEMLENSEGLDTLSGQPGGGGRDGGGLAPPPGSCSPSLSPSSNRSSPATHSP
# Summary of the method: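 HepG2 cells transiently transfected with multiplexed reporter units under cis (DR5 RARE) promoters, so endogenous transcription factor activity is measured. After 24 h compound exposure, reporter mRNA is quantified by RT-PCR with fluorescent labelling and capillary electrophoresis; bidirectional fitting versus DMSO.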
# [10] = biological target: Transcription factor E2F1 (Homo sapiens) (UniProt Q01094); assay: ATG_E2F_CIS: Attagene CIS-FACTORIAL HepG2 Assay for human E2F Transcription Factor 1 (AID 2282935); conditions: HepG2 Attagene cis-reporter, E2F reporter RNA transcripts; actives raise or lower the signal
# Chain of Transcription factor E2F1 (Homo sapiens) (Q01094 whole entry, looked up): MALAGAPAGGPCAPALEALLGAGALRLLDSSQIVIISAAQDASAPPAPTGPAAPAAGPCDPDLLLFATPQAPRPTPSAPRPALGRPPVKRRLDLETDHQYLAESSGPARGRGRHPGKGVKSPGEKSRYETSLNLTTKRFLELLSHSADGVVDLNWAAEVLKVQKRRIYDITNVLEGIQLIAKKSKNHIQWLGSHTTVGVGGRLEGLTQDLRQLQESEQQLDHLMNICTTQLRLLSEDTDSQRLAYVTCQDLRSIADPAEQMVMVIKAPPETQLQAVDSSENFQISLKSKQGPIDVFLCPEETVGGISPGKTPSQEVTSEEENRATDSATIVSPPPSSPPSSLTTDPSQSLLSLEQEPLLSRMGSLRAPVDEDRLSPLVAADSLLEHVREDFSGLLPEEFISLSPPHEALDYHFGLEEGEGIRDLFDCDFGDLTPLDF
# Summary of the method: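 In this cis-factorial format, endogenous factor activity drives transfected reporters in HepG2; transcripts collected at 24 h are quantified by fluorescence after RT-PCR and capillary separation.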
# [11] = ATG_E_Box_CIS: Attagene CIS-FACTORIAL HepG2 Assay for human Enhancer Box (E-box) (AID 2282936); conditions: HepG2 E-box cis-reporter transcription, actives raise or lower the signal
# Summary of the method: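 Measured 24 h post-dosing in HepG2 cells transfected with multiple cis-regulated reporter units, signal being reporter mRNA induction detected by fluorescent RT-PCR with capillary electrophoresis; gain or loss fitted against DMSO.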
# [12] = ATG_M_61_CIS: Attagene CIS-FACTORIAL HepG2 Assay for M61 Transcription Factor (Internal Marker) (AID 2282937); conditions: HepG2 Attagene CIS-FACTORIAL M61 internal marker reporter; actives raise or lower the signal
# Summary of the method: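 Transfect HepG2 with MRTUs; dose 24 h; isolate RNA; reverse-transcribe with DNase I treatment; PCR-amplify, FAM-label and cut with HpaI for 2 h at 37 C; resolve by CE. Bidirectional fitting against DMSO.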
# [13] = ATG_EGR_CIS: Attagene CIS-FACTORIAL HepG2 Assay for human Early Growth Response 1 (EGR1) (AID 2282938); conditions: HepG2 Attagene CIS-FACTORIAL EGR reporter mRNA; actives raise or lower the signal
# Summary of the method: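 After a 24 h treatment of transiently transfected HepG2 cells, total RNA was reverse-transcribed and reporter sequences PCR-amplified, labelled and run on capillary electrophoresis. Reporters sit under cis-regulatory promoters sensing endogenous factors.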
# [14] = ATG_ERE_CIS: Attagene CIS-FACTORIAL HepG2 Assay for Estrogen Response Element (ERE) (AID 2282940); conditions: HepG2 ERE cis-reporter, Attagene RNA transcript; actives raise or lower the signal
# Summary of the method: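 Cells used were human hepatoma HepG2, transfected with multiple reporter transcription units under cis-regulatory promoters. Reporter mRNA, read 24 h post-dosing via fluorescent RT-PCR products on capillary electrophoresis, was fitted bidirectionally relative to DMSO.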
# [15] = ATG_Ets_CIS: Attagene CIS-FACTORIAL HepG2 Assay for human Erythroblast Transformation Specific (ETS) (AID 2282941); conditions: HepG2 ETS cis-reporter transcription, actives raise or lower the signal
# Summary of the method: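 Cis-regulated reporter mRNA induction in HepG2 (transient transfection), 24 h exposure, RT-PCR plus capillary electrophoresis detection; DMSO serves as negative control and baseline.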
# [16] = biological target: Hepatocyte nuclear factor 3-beta (Homo sapiens) (UniProt Q9Y261); assay: ATG_FoxA2_CIS: Attagene CIS-FACTORIAL HepG2 Assay for human Forkhead box A2 (FOXA2) (AID 2282942); conditions: HepG2 cis-reporter transcription factor activity, 24 h; actives raise or lower the signal
# Chain of Hepatocyte nuclear factor 3-beta (Homo sapiens) (Q9Y261 whole entry, looked up): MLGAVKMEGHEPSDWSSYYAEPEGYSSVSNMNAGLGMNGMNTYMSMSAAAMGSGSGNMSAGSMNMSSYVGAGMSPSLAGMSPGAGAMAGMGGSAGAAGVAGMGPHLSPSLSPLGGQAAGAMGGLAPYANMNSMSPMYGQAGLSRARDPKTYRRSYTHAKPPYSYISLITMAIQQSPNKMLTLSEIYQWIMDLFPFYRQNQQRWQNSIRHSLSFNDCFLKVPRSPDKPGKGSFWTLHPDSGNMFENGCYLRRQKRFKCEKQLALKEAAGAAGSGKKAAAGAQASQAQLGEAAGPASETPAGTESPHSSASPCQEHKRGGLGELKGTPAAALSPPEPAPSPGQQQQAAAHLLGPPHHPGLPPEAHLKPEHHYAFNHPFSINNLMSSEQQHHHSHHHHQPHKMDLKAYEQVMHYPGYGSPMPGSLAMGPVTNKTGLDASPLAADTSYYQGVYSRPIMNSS
# Summary of the method: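 24 h dosing of HepG2 bearing cis-reporter constructs; mRNA readout by RT-PCR/CE fluorescence; bidirectional fit, DMSO baseline.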
# [17] = ATG_FoxO_CIS: Attagene CIS-FACTORIAL HepG2 Assay for human Forkhead box O (FoxO) (AID 2282943); conditions: HepG2 Attagene cis-reporter, FoxO element, mRNA; actives raise or lower the signal
# Summary of the method: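 HepG2 cells transiently transfected with cis-promoter-driven multiple reporter transcription units; 24 h after chemical dosing, reporter mRNA quantified by RT-PCR, fluorescent primer extension, HpaI digestion and capillary electrophoresis. Bidirectional fitting versus DMSO baseline.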
# [18] = ATG_GATA_CIS: Attagene CIS-FACTORIAL HepG2 Assay for human GATA Binding Protein (AID 2282944); conditions: HepG2 GATA cis-element reporter, Attagene multiplex mRNA; actives raise or lower the signal
# Summary of the method: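 Endogenous transcription factor activity was captured through cis-promoter-driven reporters in transfected HepG2 cells. After 24 h exposure, reporter transcripts were quantified by RT-PCR with fluorescent capillary electrophoresis, and responses fitted both directions against DMSO.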
# [19] = ATG_M_19_CIS: Attagene CIS-FACTORIAL HepG2 Assay for M19 Transcription Factor (Internal Marker) (AID 2282939); conditions: HepG2 Attagene CIS-FACTORIAL M19 internal marker reporter; actives raise or lower the signal
# Summary of the method: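 Background-control endpoint from a multiplexed HepG2 reporter panel. Cells carrying cis-regulated reporter constructs are treated 24 h, then reporter transcripts are amplified, fluorescently labelled and sized by capillary electrophoresis. DMSO defines baseline.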
structure (smiles),measurement,setting,value
OCCCc1cccnc1,outcome,[1],inactive
same,outcome,[2],inactive
same,outcome,[3],inactive
same,outcome,[4],inactive
same,outcome,[5],inactive
same,outcome,[6],inactive
same,outcome,[7],inactive
same,outcome,[8],inactive
same,outcome,[9],inactive
same,outcome,[10],inactive
same,outcome,[11],inactive
same,outcome,[12],inactive
same,outcome,[13],inactive
same,outcome,[14],inactive
same,outcome,[15],inactive
same,outcome,[16],inactive
same,outcome,[17],inactive
same,outcome,[18],inactive
O=S(=O)(O)CCC(F)(F)C(F)(F)C(F)(F)C(F)(F)F,outcome,[1],inactive
same,outcome,[2],inactive
same,outcome,[3],inactive
same,outcome,[4],inactive
same,outcome,[5],inactive
same,outcome,[6],inactive
same,outcome,[7],inactive
same,outcome,[8],inactive
same,outcome,[9],inactive
same,outcome,[10],inactive
same,outcome,[12],inactive
same,outcome,[13],inactive
same,outcome,[19],inactive
same,outcome,[14],inactive
same,outcome,[15],inactive
same,outcome,[16],inactive
same,outcome,[17],inactive
same,outcome,[18],inactive
F[Si-2](F)(F)(F)(F)F,outcome,[1],inactive
same,outcome,[2],inactive
same,outcome,[3],inactive
same,outcome,[4],inactive
same,outcome,[5],inactive
same,outcome,[6],inactive
same,outcome,[7],inactive
same,outcome,[8],inactive
same,outcome,[9],inactive
same,outcome,[11],inactive
same,outcome,[12],inactive
same,outcome,[13],inactive
same,outcome,[14],inactive
same,outcome,[15],inactive
same,outcome,[16],inactive
same,outcome,[17],inactive
same,outcome,[18],inactive
NCC(F)(F)C(F)(F)C(F)(F)C(F)(F)C(F)(F)C(F)(F)C(F)(F)C(F)(F)F,outcome,[1],inactive
same,outcome,[2],inactive
same,outcome,[3],inactive
same,outcome,[4],inactive
same,outcome,[5],inactive
same,outcome,[6],inactive
same,outcome,[7],inactive
same,outcome,[8],inactive
same,outcome,[9],inactive
same,outcome,[11],inactive
same,outcome,[12],inactive
same,outcome,[13],inactive
same,outcome,[19],inactive
same,outcome,[15],inactive
same,outcome,[16],inactive
same,outcome,[17],inactive
same,outcome,[18],inactive
CCOCOCC,outcome,[1],inactive
same,outcome,[2],inactive
same,outcome,[3],inactive
same,outcome,[4],inactive
same,outcome,[5],inactive
same,outcome,[6],inactive
same,outcome,[7],inactive
same,outcome,[8],inactive
same,outcome,[9],inactive
same,outcome,[10],inactive
same,outcome,[11],inactive
same,outcome,[12],inactive
same,outcome,[13],inactive
same,outcome,[14],inactive
same,outcome,[15],inactive
same,outcome,[16],inactive
same,outcome,[17],inactive
same,outcome,[18],inactive
C=CC(=O)OCCC(F)(F)C(F)(F)C(F)(F)C(F)(F)F,AC50,[1],17.1 µM (active)
same,outcome,[2],inactive
same,outcome,[3],inactive
same,outcome,[4],inactive
same,AC50,[5],94 µM (active)
same,AC50,[6],213 µM (active)
same,outcome,[7],inactive
same,AC50,[8],101 µM (active)
same,outcome,[9],inactive
same,outcome,[11],inactive
same,outcome,[12],inactive
same,outcome,[13],inactive
same,outcome,[19],inactive
same,outcome,[14],inactive
same,outcome,[15],inactive
same,outcome,[16],inactive
same,outcome,[17],inactive
same,outcome,[18],inactive
CCOC(OCC)OCC,outcome,[1],inactive
same,outcome,[2],inactive
same,outcome,[3],inactive
same,outcome,[4],inactive
same,outcome,[5],inactive
same,outcome,[6],inactive
same,outcome,[7],inactive
same,outcome,[8],inactive
same,outcome,[9],inactive
same,outcome,[10],inactive
same,outcome,[11],inactive
same,outcome,[12],inactive
same,outcome,[13],inactive
same,outcome,[14],inactive
same,outcome,[15],inactive
same,outcome,[16],inactive
same,outcome,[17],inactive
same,outcome,[18],inactive
